# Results filed as inconclusive are left out. Where a call stands in place of a potency, no number is given. The source made the active and inactive calls. The call rests on the fitted dose curve; tested in HEK293 reporter line.
# Experiment: qHTS for Inhibitors of the Functional Ribonucleoprotein Complex (vRNP) of Lassa (LASV) Arenavirus: LASV Primary Screen - GLuc reporter signal (AID 1347082); further: nearly all actives have a fitted effect of over 60% in size
# Conditions: LASV minigenome vRNP, Gaussia luciferase reporter; series mostly up to 57.5 µM
row,Structure (SMILES),Potency
1,CC(C)=CC1C(C(=O)OCc2cccc(Oc3ccccc3)c2)C1(C)C (stereo not drawn),inactive
2,CN1C(=S)CN=C(c2ccccc2)c2cc(Cl)ccc21,inactive
3,CCN(CC)CCOC(=O)C(O)(c1ccccc1)c1ccccc1,inactive
4,C=C1C[C@@H]2[C@H](CC[C@]3(C)C(=O)CC[C@@H]23)[C@@]2(C)C=CC(=O)C=C12,inactive
5,O=C(O)c1ccc2[nH]cc(CCCCN3CC=C(c4ccccc4)CC3)c2c1,inactive
6,CCOP(=S)(OCC)Oc1cc(C)nc(C(C)C)n1,inactive
7,Oc1ccccc1-c1ccccc1,inactive
8,CC(C)(C)NCC(O)c1cc(Cl)c(N)c(Cl)c1 (stereo not drawn),inactive
9,C[C@]12CC[C@H]3[C@@H](CCC4=CC(=O)CC[C@@H]43)[C@@H]1CC[C@@H]2OC(=O)CCc1ccccc1,inactive
10,CC(=O)Nc1cc([As](=O)(O)O)ccc1O,inactive
11,N[C@@H]1C[C@H]1c1ccccc1,inactive
12,c1ccc2c(c1)Nc1ccccc1S2,inactive
13,CC1=C2C[C@@H]3[C@@H](CC=C4C[C@@H](O)CC[C@@]43C)[C@@H]2CC[C@]12O[C@H]1C[C@H](C)CN[C@H]1[C@H]2C,inactive
14,O=P1(NCCCl)OCCCN1CCCl (stereo not drawn),inactive
15,O=C(O)C(=O)c1cn(Cc2ccccc2)c2ccc(-c3ccc(OC(F)(F)F)cc3)cc12,inactive
16,Cc1ccc2c(c1)C1CN(C)CCC1N2 (stereo not drawn),inactive
17,COC1(CS(=O)c2ccccc2)CCN(CCc2c[nH]c3ccc(F)cc23)CC1 (stereo not drawn),inactive
18,CC1OC(C)OC(C)O1 (stereo not drawn),inactive
19,O=[N+]([O-])c1cc([As](=O)(O)O)ccc1O,inactive
20,O=C1CC[C@@]2(O)[C@H]3Cc4ccc(O)c5c4[C@@]2(CCN3CC2CC2)[C@H]1O5,inactive

row,Structure (SMILES),Potency
1,Oc1ccc(Cl)cc1Cc1ccccc1,inactive
2,Oc1cccc2cccnc12,inactive
3,FC(F)(F)c1cccc(C2=CCN(CCc3ccc4ccccc4c3)CC2)c1,inactive
4,NP(N)(=O)NC(=O)c1ccc(F)cc1,inactive
5,CC(C)NCC(O)c1ccccc1Cl (stereo not drawn),inactive
6,CCCC1CCCCN1 (stereo not drawn),inactive
7,CC[N+](CC)(CC)CC,inactive
8,C#CCN(C)[C@H](C)Cc1ccccc1,inactive
9,O=c1oc2ccccc2c(O)c1C(CC(O)c1ccc(-c2ccc(Br)cc2)cc1)c1ccccc1 (stereo not drawn),inactive
10,N[C@@H](Cc1ccc(Oc2cc(I)c(O)c(I)c2)c(I)c1)C(=O)O,inactive
11,Clc1ccc(CCC(Cn2ccnc2)Sc2c(Cl)cccc2Cl)cc1 (stereo not drawn),inactive
12,Cn1c(CCCC(=O)O)nc2cc(N(CCCl)CCCl)ccc21,inactive
13,C#CCOC(C(=O)OCCN(C)C)(c1ccccc1)c1ccccc1,inactive
14,CC(C)(N)Cc1ccc(Cl)cc1,inactive
15,OCCOc1ccccc1,inactive
16,CCC(C(N)=O)N1CCCC1=O (stereo not drawn),inactive
17,Clc1cccc(N2CCNCC2)c1,inactive
18,CC(C)(C)CC(C)(C)c1ccc(O)cc1,inactive
19,NCCc1cc(O)c(O)cc1O,inactive

# Experiment: qHTS for Inhibitors of the Functional Ribonucleoprotein Complex (vRNP) of Lassa (LASV) Arenavirus: Viability assay - alamar blue signal for LASV Primary Screen (AID 1347083); further: nearly all actives have a fitted effect of over 80% in size
# Conditions: cell viability, alamar blue fluorescence (LASV minigenome counter-screen); series mostly up to 57.5 µM
row,Structure (SMILES),Potency
1,CC(C)=CC1C(C(=O)OCc2cccc(Oc3ccccc3)c2)C1(C)C (stereo not drawn),inactive
2,CN1C(=S)CN=C(c2ccccc2)c2cc(Cl)ccc21,inactive
3,CCN(CC)CCOC(=O)C(O)(c1ccccc1)c1ccccc1,inactive
4,C=C1C[C@@H]2[C@H](CC[C@]3(C)C(=O)CC[C@@H]23)[C@@]2(C)C=CC(=O)C=C12,inactive
5,O=C(O)c1ccc2[nH]cc(CCCCN3CC=C(c4ccccc4)CC3)c2c1,inactive
6,CCOP(=S)(OCC)Oc1cc(C)nc(C(C)C)n1,inactive
7,Oc1ccccc1-c1ccccc1,inactive
8,CC(C)(C)NCC(O)c1cc(Cl)c(N)c(Cl)c1 (stereo not drawn),inactive
9,C[C@]12CC[C@H]3[C@@H](CCC4=CC(=O)CC[C@@H]43)[C@@H]1CC[C@@H]2OC(=O)CCc1ccccc1,inactive
10,CC(=O)Nc1cc([As](=O)(O)O)ccc1O,inactive
11,N[C@@H]1C[C@H]1c1ccccc1,inactive
12,c1ccc2c(c1)Nc1ccccc1S2,inactive
13,CC1=C2C[C@@H]3[C@@H](CC=C4C[C@@H](O)CC[C@@]43C)[C@@H]2CC[C@]12O[C@H]1C[C@H](C)CN[C@H]1[C@H]2C,inactive
14,O=P1(NCCCl)OCCCN1CCCl (stereo not drawn),inactive
15,O=C(O)C(=O)c1cn(Cc2ccccc2)c2ccc(-c3ccc(OC(F)(F)F)cc3)cc12,inactive
16,Cc1ccc2c(c1)C1CN(C)CCC1N2 (stereo not drawn),inactive
17,COC1(CS(=O)c2ccccc2)CCN(CCc2c[nH]c3ccc(F)cc23)CC1 (stereo not drawn),inactive
18,CC1OC(C)OC(C)O1 (stereo not drawn),inactive
19,O=[N+]([O-])c1cc([As](=O)(O)O)ccc1O,inactive
20,O=C1CC[C@@]2(O)[C@H]3Cc4ccc(O)c5c4[C@@]2(CCN3CC2CC2)[C@H]1O5,inactive

row,Structure (SMILES),Potency
1,Oc1ccc(Cl)cc1Cc1ccccc1,inactive
2,Oc1cccc2cccnc12,inactive
3,FC(F)(F)c1cccc(C2=CCN(CCc3ccc4ccccc4c3)CC2)c1,inactive
4,NP(N)(=O)NC(=O)c1ccc(F)cc1,inactive
5,CC(C)NCC(O)c1ccccc1Cl (stereo not drawn),inactive
6,CCCC1CCCCN1 (stereo not drawn),inactive
7,CC[N+](CC)(CC)CC,inactive
8,C#CCN(C)[C@H](C)Cc1ccccc1,inactive
9,O=c1oc2ccccc2c(O)c1C(CC(O)c1ccc(-c2ccc(Br)cc2)cc1)c1ccccc1 (stereo not drawn),inactive
10,N[C@@H](Cc1ccc(Oc2cc(I)c(O)c(I)c2)c(I)c1)C(=O)O,inactive
11,Clc1ccc(CCC(Cn2ccnc2)Sc2c(Cl)cccc2Cl)cc1 (stereo not drawn),inactive
12,Cn1c(CCCC(=O)O)nc2cc(N(CCCl)CCCl)ccc21,inactive
13,C#CCOC(C(=O)OCCN(C)C)(c1ccccc1)c1ccccc1,inactive
14,CC(C)(N)Cc1ccc(Cl)cc1,inactive
15,OCCOc1ccccc1,inactive
16,CCC(C(N)=O)N1CCCC1=O (stereo not drawn),inactive
17,Clc1cccc(N2CCNCC2)c1,inactive
18,CC(C)(C)CC(C)(C)c1ccc(O)cc1,inactive
19,NCCc1cc(O)c(O)cc1O,inactive
